Reference: PubChem BioAssay (EPA / NIEHS)
Results filed as inconclusive are left out. Calls of active or inactive are those of the source. How the source made its calls, unless noted: active means hit-call score of the fitted dose curve at least 0.9, where 1 is the maximum; inactive means score below 0.9.

Legend:
[1] = CCTE_Harrill_HTTr_Viability_DMEM_6hr: (Pilot) CCTE's 6-hour Cell Viability Assessment for the High-Throughput Transcriptomics (HTTr) Platform, in MCF-7 cells cultured in DMEM + 10% fetal bovine serum, Harrill Lab (AID 2283973)
In short: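 Propidium iodide uptake imaged by high-content analysis after six hours of chemical treatment in an eight-concentration series. Cells: MCF-7 grown in DMEM with 10% fetal bovine serum; DMSO as baseline.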

[2] = CCTE_Harrill_HTTr_Viability_DMEM_12hr: (Pilot) CCTE's 12-hour Cell Viability Assessment for the High-Throughput Transcriptomics (HTTr) Platform, in MCF-7 cells cultured in DMEM + 10% fetal bovine serum, Harrill Lab (AID 2283974)
In short: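 Propidium iodide dye exclusion imaged by high-content microscopy after 12 h chemical exposure (eight concentrations) of MCF-7 cells grown in DMEM plus 10% FBS; values fitted in both directions relative to DMSO.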

[3] = CCTE_Harrill_HTTr_Viability_DMEM_24hr: (Pilot) CCTE's 24-hour Cell Viability Assessment for the High-Throughput Transcriptomics (HTTr) Platform, in MCF-7 cells cultured in DMEM + 10% fetal bovine serum, Harrill Lab (AID 2283975)
In short: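 Pilot study: propidium iodide dye exclusion, imaged by high content microscopy, after 24 h compound exposure (eight concentrations) in MCF-7 cultured in DMEM + 10% fetal bovine serum; DMSO served as negative control and baseline.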

[4] = CCTE_Harrill_HTTr_Viability_PRF_DMEM_6hr: (Pilot) CCTE's 6-hour Cell Viability Assessment for the High-Throughput Transcriptomics (HTTr) Platform, in MCF-7 cells cultured phenol red-free DMEM + 10% charcoal-stripped fetal bovine serum, Harrill Lab (AID 2283976)
In short: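 Membrane integrity by high-content imaging of propidium iodide uptake, six hours after dosing with eight concentrations. Cells: MCF-7 grown in phenol red-free DMEM plus 10% charcoal-stripped serum; DMSO serves as baseline for bidirectional fits.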

[5] = CCTE_Harrill_HTTr_Viability_PRF_DMEM_12hr: (Pilot) CCTE's 12-hour Cell Viability Assessment for the High-Throughput Transcriptomics (HTTr) Platform, in MCF-7 cells cultured in phenol red-free DMEM + 10% charcoal-stripped fetal bovine serum, Harrill Lab (AID 2283977)
In short: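 Membrane integrity was scored via propidium iodide dye exclusion imaging, fitted in both directions relative to DMSO. Compounds ran as eight-point dilutions for 12 hours on MCF-7 grown in phenol red-free DMEM plus 10% charcoal-stripped serum.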

[6] = CCTE_Harrill_HTTr_Viability_PRF_DMEM_24hr: (Pilot) CCTE's 24-hour Cell Viability Assessment for the High-Throughput Transcriptomics (HTTr) Platform, in MCF-7 cells cultured in phenol red-free DMEM + 10% charcoal-stripped fetal bovine serum, Harrill Lab (AID 2283980)
In short: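 Propidium iodide exclusion imaged at 24 h after dosing scores viability; cells were MCF-7 grown in phenol red-free DMEM plus 10% charcoal-stripped serum, tested in eight concentrations, fitted in both directions against DMSO.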

[7] = CCTE_Harrill_HTTr_Apoptosis_DMEM_6hr: (Pilot) CCTE's 6-hour Apoptosis Assessment for the High-Throughput Transcriptomics (HTTr) Platform, in MCF-7 cells cultured in DMEM + 10% fetal bovine serum, Harrill Lab (AID 2283981)
In short: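 MCF-7 cells grown in DMEM + 10% FBS were exposed for 6 hours to an eight-point dilution series. CellEvent Caspase 3/7 Green signal was imaged; activity fitted bidirectionally against DMSO.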

[8] = CCTE_Harrill_HTTr_Apoptosis_DMEM_12hr: (Pilot) CCTE's 12-hour Apoptosis Assessment for the High-Throughput Transcriptomics (HTTr) Platform, in MCF-7 cells cultured in DMEM + 10% fetal bovine serum, Harrill Lab (AID 2283982)
In short: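 Caspase-3/7 activity was measured by high-content imaging (CellEvent Caspase 3/7 Green) after a 12-hour exposure of MCF-7 cells grown in DMEM with 10% FBS. Eight-point concentration series, fitted bidirectionally against vehicle.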

[9] = molecular target: Retinoic acid receptor RXR-alpha (Homo sapiens) (UniProt P19793); assay: TOX21_TR_RXR_BLA_Antagonist_Followup_ratio: Tox21 Thyroid Hormone Receptor beta Retinoid X Receptor alpha (RXRa) Antagonism Beta-lactamase (BLA) Follow-Up Assay, Ratio (AID 2283972; active means hit-call score of the fitted dose curve at least 0.9, where 1 is the maximum)
In short: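 RXRa-UAS-bla HEK293T cells, 2,500/well in phenol red-free DMEM with 2% charcoal-stripped FBS, 5 h attachment, then compounds (11 concentrations, triplicate) for 16 h at 37C; FRET-B/GCCF4-AM substrate 2 h RT; 460:530 nm ratio, loss of signal vs DMSO.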

[10] = TOX21_TR_RXR_BLA_Antagonist_Followup_viability: Viability Assessment in the Tox21 Thyroid Hormone Receptor beta Retinoid X Receptor alpha (RXRa) Antagonism Beta-lactamase (BLA) Follow-Up Assay (AID 2283979; active means hit-call score of the fitted dose curve at least 0.9, where 1 is the maximum)
In short: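 Follow-up compounds (11 concentrations, triplicate) were incubated 16 h at 37C/5% CO2 with HEK293T RXRa-bla cells seeded at 2,500/well in charcoal-stripped-serum medium. ATP content by CellTiter-Glo luminescence gave viability; curves fitted in both directions against DMSO.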

Measured: outcome

Chain of Retinoic acid receptor RXR-alpha (Homo sapiens) (P19793 whole entry, looked up): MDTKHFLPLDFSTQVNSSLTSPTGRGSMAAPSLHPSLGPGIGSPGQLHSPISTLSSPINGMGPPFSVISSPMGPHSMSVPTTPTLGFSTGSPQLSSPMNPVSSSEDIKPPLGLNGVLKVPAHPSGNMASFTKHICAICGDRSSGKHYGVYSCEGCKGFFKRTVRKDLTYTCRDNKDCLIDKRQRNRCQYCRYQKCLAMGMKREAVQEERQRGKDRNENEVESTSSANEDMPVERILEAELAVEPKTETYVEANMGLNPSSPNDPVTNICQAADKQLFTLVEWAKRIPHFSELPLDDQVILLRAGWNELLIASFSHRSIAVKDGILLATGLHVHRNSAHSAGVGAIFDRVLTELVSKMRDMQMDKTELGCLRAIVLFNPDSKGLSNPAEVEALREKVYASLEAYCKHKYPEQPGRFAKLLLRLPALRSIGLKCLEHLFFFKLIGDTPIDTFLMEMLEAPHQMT

CC(C)(c1ccccc1)c1ccc(O)cc1
not listed: [9] | [10]
inactive: all other assays above

CCC(C)(c1ccc(O)cc1)c1ccc(O)cc1
not listed: [9] | [10]
inactive: all other assays above

CO/C=C(/C(=O)OC)c1ccccc1COc1cccc(C(F)(F)F)n1
inactive: [9] | [10]

C[C@]12CCC(=O)C=C1CC[C@@H]1[C@@H]2CC[C@@]2(C)[C@H]1CC[C@]2(C)O
inactive: [10]
